The text below walks through data of PubChem BioAssay (NCATS).

Values joined by “and” are separate entries in the source; they are usually repeats but may differ in a detail not shown here. Equal values may be shown once. Records with an inconclusive call do not appear. Values without a mark were called inactive. Active and inactive are the calls of the source. Calls follow the shape of the dose curve; as a rule, active = well fitted inhibition curve with a large enough effect; inconclusive = small, poorly fitted or top-dose-only effect; inactive = flat fitted curve, though single readings scatter.

One assay relates to ICS. Kind of assay: qHTS profiling for inhibitors of Plasmodium falciparum proliferation (AID 504749). The settings on record: P. falciparum in erythrocytes, SYBR Green DNA, 72 h; series mostly up to 28.7 µM. The method in brief: (§1)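 P. falciparum-infected erythrocytes (0.3% parasitemia, 2.5% hematocrit) incubated with compound 72 h at 37 C, 5% CO2. Parasite DNA detected by SYBR Green after lysis, overnight at room temperature; normalised to 0.29 uM artemisinin and DMSO.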

The test system of a further assay is JCK. Described as above. Particulars: P. falciparum in erythrocytes, SYBR Green DNA, 72 h; series mostly up to 28.7 µM. Put shortly:
as §1

The subject of the next assay is N140. Described as above. Particulars: P. falciparum in erythrocytes, SYBR Green DNA, 72 h; series mostly up to 28.7 µM. The method in brief:
as §1

The next assay concerns P93_24. Described as above. The settings on record: P. falciparum in erythrocytes, SYBR Green DNA, 72 h; series mostly up to 28.7 µM. Put shortly: as §1
For another assay, the system named is P94_40. The assay is described as above. Particulars: P. falciparum in erythrocytes, SYBR Green DNA, 72 h; series mostly up to 28.7 µM. The method in brief: as §1
A further assay deals with PAD. The assay is described as above. Particulars: P. falciparum in erythrocytes, SYBR Green DNA, 72 h; series mostly up to 28.7 µM. The method in brief: as §1
For another assay, the system named is PC15. Described as above. Particulars: P. falciparum in erythrocytes, SYBR Green DNA, 72 h; series mostly up to 28.7 µM. Put shortly:
as §1

The next assay deals with PC26. The description is as above. Particulars: P. falciparum in erythrocytes, SYBR Green DNA, 72 h; series mostly up to 28.7 µM. Put shortly: as §1
The next assay has as its system PC49. The description is as above. Particulars: P. falciparum in erythrocytes, SYBR Green DNA, 72 h; series mostly up to 28.7 µM. The method in brief: as §1
The next assay deals with SC27B. Described as above. The settings on record: P. falciparum in erythrocytes, SYBR Green DNA, 72 h; series mostly up to 28.7 µM. The method in brief: as §1
The subject of the next assay is TAB109. Described as above. The settings on record: P. falciparum in erythrocytes, SYBR Green DNA, 72 h; series mostly up to 28.7 µM. Put shortly: as §1
The subject of another assay is TAB113. Described as above. Particulars: P. falciparum in erythrocytes, SYBR Green DNA, 72 h; series mostly up to 28.7 µM. The method in brief:
as §1

The next assay deals with TAB165. Described as above. The settings on record: P. falciparum in erythrocytes, SYBR Green DNA, 72 h; series mostly up to 28.7 µM. The method in brief:
as §1

A further assay relates to W2. The description is as above. The settings on record: P. falciparum in erythrocytes, SYBR Green DNA, 72 h; series mostly up to 28.7 µM. Put shortly:
as §1

The test system of another assay is CRL-7250. Nature of the assay: Cytotoxic Profiling of Annotated Libraries Using Quantitative High-Throughput Screening (AID 1296008). As to max response: % is scaled to controls: 0 for no effect and ±100 for the full control effect. The settings on record: Five cell lines viability, CellTiter-Glo ATP luminescence, 48-72 h; max response: hits give low values. The method in brief:
(§2)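 Cells exposed to compounds for 48 or 72 hr at 37 degrees Celsius. Viability read as ATP-coupled luminescence with CellTiter-Glo after 10 min at room temperature.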
(Cellular ATP, detected with luciferase, serves as a proxy for viable cell number.)

In a further assay the test system is HEK293. The description is as above. The settings on record: Five cell lines viability, CellTiter-Glo ATP luminescence, 48-72 h; max response: hits give low values. Put shortly: as §2
Another assay deals with HaCat. Described as above. The settings on record: Five cell lines viability, CellTiter-Glo ATP luminescence, 48-72 h; max response: hits give low values. Put shortly: as §2
A further assay has as its system KB-3-1. The assay is described as above. Particulars: Five cell lines viability, CellTiter-Glo ATP luminescence, 48-72 h; max response: hits give low values. The method in brief: as §2
A further assay concerns NIH3T3. Described as above. Particulars: Five cell lines viability, CellTiter-Glo ATP luminescence, 48-72 h; max response: hits give low values. Put shortly:
as §2
Also: nearly all actives have a fitted effect of over 60% in size.
Potency is read from the fitted curve at half-maximal effect.

As to `Oc1c(Br)cc(Br)cc1Br`, the Potency entry in the assay with ICS, with JCK, in the assay with N140, in the assay on P93_24, with P94_40 and with PAD was “inactive” throughout. Also, the Potency result in the assay on PC15, with PC26, with PC49, with SC27B, with TAB109 and in the assay on TAB113 was “inactive” throughout. Besides, the Potency entry in the assay with TAB165 and in the assay on W2 was “inactive” in each case. Further, the max response is -10.6% with CRL-7250; 2.8% in the assay with HEK293; -13% in the assay with HaCat; -5.6% with KB-3-1; -1.39% in the assay with NIH3T3.

Consider `COP(=O)(OC)C(O)C(Cl)(Cl)Cl` (stereo unspecified), for which the Potency entry in the assay with JCK, in the assay with N140, in the assay with P93_24, in the assay with P94_40, in the assay with PAD and with PC15 was “inactive” in each case. Also, the Potency result in the assay on PC26, in the assay on PC49, in the assay on SC27B, in the assay on TAB109, with TAB113 and in the assay on TAB165 was “inactive” throughout. Further, the Potency in the assay with W2 is 4.26 µM (active). Also, the max response in the assay with CRL-7250 was 3.85%; with KB-3-1, -12.2%. For the same molecule, the call in the assay with HEK293, in the assay on HaCat and in the assay on NIH3T3 was inactive.

With `CCN(Cc1ccc(Cl)nc1)/C(=C/[N+](=O)[O-])NC`, the Potency result in the assay with ICS, in the assay with JCK, in the assay on N140, with P93_24, with P94_40 and in the assay on PAD was “inactive” in each case. For the same molecule, the Potency entry with PC15, with PC26, in the assay on PC49, in the assay on SC27B, in the assay with TAB109 and in the assay with TAB113 was “inactive” in each case. In addition, the Potency entry in the assay on TAB165 is “inactive”. Besides, the max response with CRL-7250 is -14.2%; in the assay on NIH3T3, 3.9%. The molecule was called inactive with HEK293 and with HaCat.

On to `CC[n+]1c(-c2ccccc2)c2cc(N)ccc2c2ccc(N)cc21`, for which the Potency in the assay on ICS is 44.7 nM (active) and 126 nM (active); in the assay on JCK it was 79.4 nM (active) and 282 nM (active); with N140 it was 141 nM (active) and 316 nM (active); in the assay with P93_24 it was 63.1 nM (active) and 158 nM (active); in the assay with P94_40, 70.8 nM (active) and 355 nM (active); with PAD, 199 nM (active) and 316 nM (active). For the same molecule, the Potency in the assay on PC15 was 251 nM (active) and 891 nM (active); in the assay on PC26 it was 1.51 µM (active) and 2.13 µM (active); with PC49, 178 nM (active) and 316 nM (active); in the assay with SC27B it was 126 nM (active) and 355 nM (active); in the assay with TAB109, 70.8 nM (active) and 158 nM (active); with TAB113 it was 100 nM (active) and 316 nM (active). Also, the Potency was 17.8 nM (active) and 224 nM (active) in the assay with TAB165; 21.3 nM (active) and 37.9 nM (active) in the assay on W2; 6.68 µM (active) with CRL-7250; 0.596 µM (active) with HEK293; 8.2 µM (active) and 23.1 µM (active) in the assay on KB-3-1.
